Test results: PubChem BioAssay
Activity calls are given as the source filed them.

Key:
[1] = small molecules captured by biotinylated probe aFSTL3 – biochemical, small-molecule microarray, fluorescence 635/667, stem cell growth factor project, primary screen (AID 1064); settings: higher = more signal;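 note: measures binding of the biotinylated anti-FSTL3 antibody to printed compounds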
[2] = binders from COS7 lysate, DM2A8 probe, primary screen, torsin A project, cell lysate, small-molecule microarray, fluorescence 635/667 (AID 1065); settings: higher = more signal, COS7 lysate expressing mutant human TOR1A
[3] = small molecules captured by biotinylated probe aFGF2 – biochemical, small-molecule microarray, fluorescence 635/667, stem cell growth factor project, primary screen (AID 1067); settings: higher = more signal;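 note: measures binding of biotinylated aFGF2 protein to printed compounds on slides; z-score merges feature fluorescence and signal-to-noise across triplicate slides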
[4] = small molecules captured by biotinylated probe aFGF10 – biochemical, small-molecule microarray, fluorescence 635/667, stem cell growth factor project, primary screen (AID 1071); settings: higher = more signal;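 note: score merges 667 nm spot intensity and signal to noise from triplicate slides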
[5] = target: Neurogenic locus notch homolog protein 2 (Homo sapiens) (UniProt Q04721); experiment: small molecules binding Notch2 protein – biochemical, small-molecule microarray, 635 nm fluorescence, stem cell growth factors, primary screen (AID 1073); settings: higher = more signal
Neurogenic locus notch homolog protein 2 (Homo sapiens), sequence (Q04721 whole entry, looked up, canonical isoform): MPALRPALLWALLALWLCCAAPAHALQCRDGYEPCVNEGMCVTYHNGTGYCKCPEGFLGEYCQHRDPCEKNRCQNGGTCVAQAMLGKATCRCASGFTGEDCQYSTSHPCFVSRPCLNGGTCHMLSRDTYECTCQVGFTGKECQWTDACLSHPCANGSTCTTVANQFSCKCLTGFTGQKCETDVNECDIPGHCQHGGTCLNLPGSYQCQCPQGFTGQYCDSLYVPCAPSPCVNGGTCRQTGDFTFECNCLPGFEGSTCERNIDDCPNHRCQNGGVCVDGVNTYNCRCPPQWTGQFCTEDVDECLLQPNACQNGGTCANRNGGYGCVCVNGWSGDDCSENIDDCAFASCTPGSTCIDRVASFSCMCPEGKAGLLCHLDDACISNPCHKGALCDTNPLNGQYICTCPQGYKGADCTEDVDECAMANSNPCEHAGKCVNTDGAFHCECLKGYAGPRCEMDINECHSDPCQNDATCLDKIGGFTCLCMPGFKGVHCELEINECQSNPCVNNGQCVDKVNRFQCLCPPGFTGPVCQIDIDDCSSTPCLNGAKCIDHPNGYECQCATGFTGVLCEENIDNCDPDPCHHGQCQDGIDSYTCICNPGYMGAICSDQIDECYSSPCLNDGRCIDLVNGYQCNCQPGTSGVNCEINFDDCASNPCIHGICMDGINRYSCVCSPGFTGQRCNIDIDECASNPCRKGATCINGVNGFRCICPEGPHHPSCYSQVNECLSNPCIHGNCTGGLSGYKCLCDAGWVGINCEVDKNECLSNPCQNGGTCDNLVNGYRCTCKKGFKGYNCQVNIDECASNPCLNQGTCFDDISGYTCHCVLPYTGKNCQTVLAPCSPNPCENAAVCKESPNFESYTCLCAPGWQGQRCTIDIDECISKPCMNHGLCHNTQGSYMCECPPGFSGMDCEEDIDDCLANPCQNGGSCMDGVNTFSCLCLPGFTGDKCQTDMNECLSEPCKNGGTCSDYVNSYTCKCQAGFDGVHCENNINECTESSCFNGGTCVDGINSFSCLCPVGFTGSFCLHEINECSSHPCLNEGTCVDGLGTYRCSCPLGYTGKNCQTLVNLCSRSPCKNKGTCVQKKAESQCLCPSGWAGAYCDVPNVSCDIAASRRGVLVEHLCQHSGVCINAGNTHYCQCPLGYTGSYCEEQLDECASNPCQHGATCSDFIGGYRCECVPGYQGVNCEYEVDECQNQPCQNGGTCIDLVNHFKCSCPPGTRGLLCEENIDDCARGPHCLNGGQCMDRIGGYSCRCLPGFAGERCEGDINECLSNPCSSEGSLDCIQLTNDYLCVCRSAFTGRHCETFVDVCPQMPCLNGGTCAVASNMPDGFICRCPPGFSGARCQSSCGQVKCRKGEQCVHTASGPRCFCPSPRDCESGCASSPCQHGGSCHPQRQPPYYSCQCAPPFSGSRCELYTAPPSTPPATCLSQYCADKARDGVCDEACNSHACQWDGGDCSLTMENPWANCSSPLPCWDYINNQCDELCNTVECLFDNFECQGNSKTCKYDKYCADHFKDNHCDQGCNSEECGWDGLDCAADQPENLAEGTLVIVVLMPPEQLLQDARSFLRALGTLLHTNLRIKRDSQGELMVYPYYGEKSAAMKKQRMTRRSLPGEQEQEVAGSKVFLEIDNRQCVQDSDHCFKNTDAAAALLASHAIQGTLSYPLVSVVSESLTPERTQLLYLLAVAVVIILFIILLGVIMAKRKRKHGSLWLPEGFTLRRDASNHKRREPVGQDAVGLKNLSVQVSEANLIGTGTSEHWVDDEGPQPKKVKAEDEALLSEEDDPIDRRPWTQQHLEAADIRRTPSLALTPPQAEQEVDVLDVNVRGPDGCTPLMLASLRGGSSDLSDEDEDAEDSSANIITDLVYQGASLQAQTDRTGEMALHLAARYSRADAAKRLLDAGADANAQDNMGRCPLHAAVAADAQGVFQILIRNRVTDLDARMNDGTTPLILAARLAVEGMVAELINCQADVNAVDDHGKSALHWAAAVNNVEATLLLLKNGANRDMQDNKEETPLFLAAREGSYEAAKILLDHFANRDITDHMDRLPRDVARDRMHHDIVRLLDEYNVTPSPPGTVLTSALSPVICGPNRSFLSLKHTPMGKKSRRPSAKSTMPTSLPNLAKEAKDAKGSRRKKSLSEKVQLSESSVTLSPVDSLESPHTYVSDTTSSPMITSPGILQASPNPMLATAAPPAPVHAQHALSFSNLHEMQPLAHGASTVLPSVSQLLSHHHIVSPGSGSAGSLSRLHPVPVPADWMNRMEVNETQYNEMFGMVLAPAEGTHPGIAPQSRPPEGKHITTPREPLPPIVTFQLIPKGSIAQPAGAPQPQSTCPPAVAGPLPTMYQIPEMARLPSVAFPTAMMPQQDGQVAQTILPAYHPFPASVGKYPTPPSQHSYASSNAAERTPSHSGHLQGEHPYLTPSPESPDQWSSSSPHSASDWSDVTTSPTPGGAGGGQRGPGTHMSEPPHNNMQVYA

[6] = target: Pro-neuregulin-1, membrane-bound isoform (Homo sapiens) (UniProt Q02297); experiment: small molecules binding neuregulin-1 protein – biochemical, small-molecule microarray, fluorescence 635/667, psychiatric disease protein project, primary screen (AID 1075); settings: NRG1 binding, 635 nm fluorescence, higher = more signal;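 note: score combines 667 nm spot fluorescence with signal to noise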
[7] = test system: Neuregulin-1 EGF-like domain; experiment: small molecules binding NRG1 EGF domain – biochemical, small-molecule microarray, 635 nm fluorescence, primary screen (AID 1081); settings: higher = more signal;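 note: binding of the protein to compounds printed on small-molecule microarray slides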
[8] = FRG1 expression reporter modulators in myotubes – cell-based, C2C12 myotubes, firefly/Renilla luciferase, luminescence, FRG1 inhibition for FSHD, primary screen (AID 1084); settings: FRG1 promoter luciferase, higher = more signal, called active from +8 up or from −8 down
[9] = small molecules captured by biotinylated probe aFST – biochemical, small-molecule microarray, fluorescence 635/667, stem cell growth factor project, primary screen (AID 1086); settings: higher = more signal;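 note: score merges 667 nm fluorescence with signal-to-noise of each printed compound spot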
[10] = binders of probe aHhip on microarray, primary screen, stem cell growth factor project, biochemical, small-molecule microarray, fluorescence 635/667 (AID 1087); settings: higher = more signal;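 note: score merges spot fluorescence at 667nm with spot signal to noise ratio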
[11] = test system: PRMT1 (protein arginine N-methyltransferase 1); experiment: small molecules binding arginine methyltransferase PRMT1 – biochemical, small-molecule microarray, 635 nm fluorescence, primary screen (AID 1088); settings: higher = more signal;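 note: binding of Prmt1 protein to compounds spotted on small-molecule microarray slides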
[12] = growth effects on S. cerevisiae YJM789 – YJM789 clinical isolate, OD600, 24 h, basal, primary screen (AID 1089); settings: higher = more signal, called active from +8 up or from −8 down;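 note: growth of clinical yeast isolate S. cerevisiae YJM 789 seeded 1000 cells per well; test concentration not given here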
[13] = S. pombe growth modifiers, basal conditions – strain 972, OD600, 24 h, no modulator, primary screen (AID 1090);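 note: basal condition with compound alone and no growth modifier present; test concentration not given here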; settings: S. pombe 972 growth, higher = more signal, called active from +8 up or from −8 down
[14] = budding yeast growth modifiers under rapamycin – strain BY4716, OD600, 96 h, primary screen (AID 1091); note: test concentration not given here; settings: S. cerevisiae BY4716 + rapamycin, higher = more signal, called active from +8 up or from −8 down
[15] = target: Torsin-1A-interacting protein 2 (Homo sapiens) (UniProt Q8NFQ8); experiment: small molecules binding lysate-expressed LULL1 – cell lysate, human LULL1 lysate, 635/667 nm fluorescence, primary screen (AID 1092); settings: small-molecule microarray, hLULL1 lysate binding, 635 nm fluorescence; higher = more signal;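 note: probe is lysate of COS7 cells overexpressing human LULL1; score merges per-feature 667 nm fluorescence with signal-to-noise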
[16] = optical density change of DRC41 E. coli – strain DRC41, OD650, 24 h, E. coli filamentation project, primary screen (AID 1093);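 note: MC1000 strain lacking acrAB efflux and sulA so SOS filamentation is blocked; test concentration not given here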; settings: E. coli DRC41 growth, higher = more signal, called active from +8 up or from −8 down
[17] = probe aLefty2 binding to arrayed compounds – biochemical, biotinylated probe, 635/667 nm fluorescence, primary screen (AID 1094); settings: small-molecule microarray, higher = more signal;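 note: score merges spot fluorescence near 667 nm with spot signal-to-noise ratio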
[18] = test system: Noggin (protein binding on small-molecule microarray); experiment: small molecules binding Noggin protein – biochemical, 635/667 nm fluorescence, primary screen (AID 1095); settings: 635 nm fluorescence, higher = more signal;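 note: score merges 667 nm feature fluorescence with signal to noise over triplicate slides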
[19] = target: Neurogenic locus notch homolog protein 3 (Homo sapiens) (UniProt Q9UM47); experiment: small molecules binding NOTCH3 protein – biochemical, 635/667 nm fluorescence, primary screen (AID 1096); settings: small-molecule microarray, 635 nm fluorescence, higher = more signal
Neurogenic locus notch homolog protein 3 (Homo sapiens), sequence (Q9UM47 whole entry, looked up): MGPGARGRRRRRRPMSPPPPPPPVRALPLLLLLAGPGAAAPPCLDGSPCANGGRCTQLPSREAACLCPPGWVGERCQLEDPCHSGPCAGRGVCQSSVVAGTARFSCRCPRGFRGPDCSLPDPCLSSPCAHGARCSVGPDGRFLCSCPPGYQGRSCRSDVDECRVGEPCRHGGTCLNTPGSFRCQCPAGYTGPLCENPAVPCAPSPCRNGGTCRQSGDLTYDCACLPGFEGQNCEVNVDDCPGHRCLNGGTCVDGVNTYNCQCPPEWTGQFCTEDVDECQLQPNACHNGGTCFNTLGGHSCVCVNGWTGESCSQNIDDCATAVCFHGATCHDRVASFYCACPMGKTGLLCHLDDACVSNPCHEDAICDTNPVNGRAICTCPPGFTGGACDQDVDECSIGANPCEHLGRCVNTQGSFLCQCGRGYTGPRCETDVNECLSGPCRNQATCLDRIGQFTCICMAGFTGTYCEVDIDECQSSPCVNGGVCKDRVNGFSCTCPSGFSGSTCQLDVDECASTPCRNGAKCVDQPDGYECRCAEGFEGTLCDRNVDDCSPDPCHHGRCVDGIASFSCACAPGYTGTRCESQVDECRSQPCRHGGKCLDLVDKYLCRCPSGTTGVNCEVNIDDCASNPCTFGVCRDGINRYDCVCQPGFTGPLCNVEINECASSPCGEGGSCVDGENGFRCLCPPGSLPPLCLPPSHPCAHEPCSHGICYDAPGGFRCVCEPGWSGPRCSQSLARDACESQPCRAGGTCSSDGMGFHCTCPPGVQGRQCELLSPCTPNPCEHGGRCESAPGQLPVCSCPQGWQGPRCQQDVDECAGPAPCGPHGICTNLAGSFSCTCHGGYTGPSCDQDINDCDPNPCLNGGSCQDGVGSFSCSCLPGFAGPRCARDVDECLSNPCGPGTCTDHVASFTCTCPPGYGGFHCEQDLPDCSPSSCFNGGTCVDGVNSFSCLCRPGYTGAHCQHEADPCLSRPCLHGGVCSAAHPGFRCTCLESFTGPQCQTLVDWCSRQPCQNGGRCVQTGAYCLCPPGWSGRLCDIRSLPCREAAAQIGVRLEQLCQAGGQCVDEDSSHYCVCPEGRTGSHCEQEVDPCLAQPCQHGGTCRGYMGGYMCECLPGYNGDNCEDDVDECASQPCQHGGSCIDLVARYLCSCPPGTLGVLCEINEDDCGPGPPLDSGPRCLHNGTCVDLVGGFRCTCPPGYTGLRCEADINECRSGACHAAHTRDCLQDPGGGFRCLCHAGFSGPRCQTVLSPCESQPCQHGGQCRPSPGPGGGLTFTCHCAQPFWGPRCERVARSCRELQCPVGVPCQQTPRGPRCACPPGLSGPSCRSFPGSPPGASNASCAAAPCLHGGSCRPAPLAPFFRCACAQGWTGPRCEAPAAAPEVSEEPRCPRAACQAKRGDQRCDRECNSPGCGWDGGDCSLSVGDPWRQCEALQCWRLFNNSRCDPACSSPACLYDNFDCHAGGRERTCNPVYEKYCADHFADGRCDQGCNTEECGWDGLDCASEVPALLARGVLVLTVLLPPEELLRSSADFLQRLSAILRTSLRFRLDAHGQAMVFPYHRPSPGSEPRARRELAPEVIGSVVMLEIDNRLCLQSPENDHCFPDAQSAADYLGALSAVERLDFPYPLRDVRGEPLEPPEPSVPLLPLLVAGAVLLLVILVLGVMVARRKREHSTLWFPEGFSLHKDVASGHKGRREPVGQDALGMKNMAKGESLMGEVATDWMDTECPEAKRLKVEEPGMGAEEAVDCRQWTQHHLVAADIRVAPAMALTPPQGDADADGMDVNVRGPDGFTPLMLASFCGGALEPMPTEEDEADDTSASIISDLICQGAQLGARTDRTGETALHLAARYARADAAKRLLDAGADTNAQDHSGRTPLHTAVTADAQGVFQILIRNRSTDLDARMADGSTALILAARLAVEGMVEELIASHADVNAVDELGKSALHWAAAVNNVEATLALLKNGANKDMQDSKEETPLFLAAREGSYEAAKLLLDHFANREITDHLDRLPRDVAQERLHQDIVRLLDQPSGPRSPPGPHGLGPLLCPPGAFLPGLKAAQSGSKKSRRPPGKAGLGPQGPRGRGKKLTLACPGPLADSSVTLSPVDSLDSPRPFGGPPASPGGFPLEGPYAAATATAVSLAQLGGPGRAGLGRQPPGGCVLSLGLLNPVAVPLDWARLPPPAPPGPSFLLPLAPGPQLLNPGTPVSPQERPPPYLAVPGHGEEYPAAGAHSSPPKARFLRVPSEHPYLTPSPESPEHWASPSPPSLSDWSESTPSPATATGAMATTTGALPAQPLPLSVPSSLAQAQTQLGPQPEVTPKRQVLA

[20] = probe aEGFR binding to arrayed compounds – biochemical, biotinylated probe, 635/667 nm fluorescence, primary screen (AID 1097); settings: small-molecule microarray, higher = more signal;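 note: probe is a biotinylated anti-EGFR antibody binding compounds printed on slides; score combines fluorescence near 667 nm and signal to noise of each spot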

Row | Structure (SMILES) | composite z-score [1] | composite z-score [2] | composite z-score [3] | composite z-score [4] | composite z-score [5] | composite z-score [6] | composite z-score [7] | z-score [8] | composite z-score [9] | composite z-score [10] | composite z-score [11] | z-score [12] | z-score [13] | z-score [14] | composite z-score [15] | z-score [16] | composite z-score [17] | composite z-score [18] | composite z-score [19] | composite z-score [20]
1 | CC(C)(C)N1C(=O)[C@H]2[C@H]3[C@H](O)[C@H](O)CC(=O)[C@@H]3CC[C@H]2C1=O | 1.64 | 0.0227 | -0.156 | 0.673 | 0.259 | -0.404 | 0.304 | -0.255 (inactive) | 0.723 | -0.0645 | 0.33 | -0.128 (inactive) | -0.509 (inactive) | -0.0675 (inactive) | -0.26 | -0.561 (inactive) | -0.204 | 0.562 | 0.373 | -0.147
2 | CC(=O)Nc1ccc([C@@H]2N[C@H](C(=O)O)CC[C@H]2C)cc1 | -0.508 | 0.301 | -0.135 | 0.426 | 0.785 | 0.0589 | 0.151 | 0.564 (inactive) | 0.296 | -0.0618 | 0.0579 | 0.216 (inactive) | -0.228 (inactive) | 0.634 (inactive) | 0.184 | 0.622 (inactive) | -0.139 | 0.399 | 0.626 | -0.0493
3 | CC(C)CON=C1C[C@@H](O)[C@@H](O)[C@@H]2[C@@H]3C(=O)N(C[C@@H]4CCCO4)C(=O)[C@@H]3CC[C@@H]12 | -0.308 | -0.0385 | -0.132 | 0.0654 | -0.489 | -0.672 | -0.321 | -0.108 (inactive) | -0.271 | -0.0994 | 0.242 | -1.49 (inactive) | 0.283 (inactive) | -0.625 (inactive) | 1.38 | 1.27 (inactive) | -0.209 | 0.262 | -0.435 | -0.22
4 | CO[C@H]1COC(=O)[C@@H]2CCCN2C(=O)CC=C[C@@H](C)[C@H](OC)COC(=O)[C@@H](OCc2ccccc2)C=C[C@@H]1C | -0.466 | 1.29 | -0.175 | -0.477 | -0.624 | -0.233 | 0.269 | -0.0576 (inactive) | 0.317 | 0.176 | 1.3 | 0.14 (inactive) | -0.826 (inactive) | 0.087 (inactive) | -1.13 | 0.279 (inactive) | -0.155 | 1.08 | -0.203 | 0.0564
5 | CCOC(=O)NN=C1C[C@@H](O)[C@@H](O)[C@@H]2[C@@H]3C(=O)N([C@@H](C)c4ccccc4)C(=O)[C@@H]3CC[C@@H]12 | -0.291 | 2.08 | -0.0934 | 0.393 | 0.601 | -0.133 | 0.11 | 0.696 (inactive) | 0.517 | -0.0994 | 1.46 | -0.707 (inactive) | 0.159 (inactive) | -0.231 (inactive) | -0.0284 | 0.667 (inactive) | -0.113 | 0.797 | 0.954 | 0.143
6 | CCCCC#C[C@@H]1C=C[C@H](Oc2cc(OC)c(OC)c(OC)c2)[C@@H](COC(=O)OCC)O1 | -0.682 | -0.0561 | -0.116 | -0.0152 | -0.526 | -0.158 | -0.365 | -0.214 (inactive) | -0.311 | 0.141 | 0.314 | 0.635 (inactive) | -2.19 (inactive) | 0.398 (inactive) | -0.16 | 0.934 (inactive) | -0.209 | 0.229 | -0.208 | -0.162
7 | CCOC(=O)[C@H](CC(C)C)NC(=O)CCC1CC(OC(=O)NCCc2ccc(F)cc2)CC2(CCCC(COC(=O)NCCc3ccccc3OC)O2)O1 (stereo not given in full) | -0.329 | 0.0726 | -0.0806 | 0.363 | 0.41 | 1.08 | 0.577 | 0.617 (inactive) | 0.216 | -0.134 | 1.15 | 0.217 (inactive) | 1.02 (inactive) | 0.471 (inactive) | 1.73 | -0.0351 (inactive) | -0.19 | 0.718 | 1.12 | 0.0004
8 | Cn1c(=O)n2n(c1=O)[C@H]1[C@H](O)[C@@H]3O[C@@H]3C(=O)[C@H]1CC2 | -0.439 | 0.197 | -0.128 | 0.355 | 0.584 | -0.208 | 0.712 | 0.101 (inactive) | 0.95 | 0.0053 | -0.261 | 0.954 (inactive) | 0.595 (inactive) | 0.672 (inactive) | 0.485 | 0.442 (inactive) | -0.13 | 0.457 | 0.557 | -0.0508
9 | COC(=O)[C@H](C)NC(=O)CCC1CC(OC(=O)NCc2ccc3c(c2)OCO3)CC2(CCCC(COC(=O)NCCc3ccccc3OC)O2)O1 (stereo not given in full) | -0.587 | 0.172 | -0.171 | 0.16 | 0.138 | 0.597 | 0.751 | 1.06 (inactive) | -0.17 | 0.0274 | 0.472 | -1.21 (inactive) | 0.124 (inactive) | -0.167 (inactive) | 1.89 | 0.872 (inactive) | -0.166 | 0.181 | 0.0607 | -0.0798
10 | COC(=O)CC=C[C@@H](C)[C@@H](C=NO[C@H](C)c1cn([C@@H]2COC[C@H]2O)nn1)NS(=O)(=O)c1ccc(C)cc1 | -0.279 | 0.612 | -0.0027 | 0.575 | 0.283 | 0.0806 | 0.928 | -1.24 (inactive) | 0.374 | -0.166 | 0.274 | 0.412 (inactive) | 0.144 (inactive) | -0.173 (inactive) | -0.0305 | 0.554 (inactive) | 0.0428 | 0.492 | 0.223 | 0.0049
